Experimental findings from PubChem BioAssay (Tox21) are described below.

Activity calls are given as the source filed them. Where a call stands in place of a potency, no number is given. Calls follow the shape of the dose curve; as a rule, active = well fitted activation curve with a large enough effect in the repeat runs; inconclusive = weak or mixed curves; inactive = flat fitted curve, though single readings scatter.

Chain of KiSS-1 receptor (Homo sapiens) (Q969F8 whole entry, looked up): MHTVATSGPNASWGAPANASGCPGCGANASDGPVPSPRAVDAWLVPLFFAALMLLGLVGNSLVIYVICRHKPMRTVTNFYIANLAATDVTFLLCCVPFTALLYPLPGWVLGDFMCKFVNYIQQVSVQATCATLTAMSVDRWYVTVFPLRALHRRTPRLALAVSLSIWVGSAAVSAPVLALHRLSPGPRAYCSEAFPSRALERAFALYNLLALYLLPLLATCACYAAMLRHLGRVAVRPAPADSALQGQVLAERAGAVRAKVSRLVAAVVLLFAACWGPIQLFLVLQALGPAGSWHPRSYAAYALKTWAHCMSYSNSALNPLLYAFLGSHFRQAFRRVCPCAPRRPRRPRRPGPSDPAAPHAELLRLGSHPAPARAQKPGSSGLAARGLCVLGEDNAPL

The assay concerns the target KiSS-1 receptor (Homo sapiens) (UniProt Q969F8). Description: Human kisspeptin (KISS1R) small molecule agonists, calcium flux assay in KISS1R-HEK293 cells (AID 1920064). The settings on record: KISS1R-HEK293, calcium flux fluorescence, agonist; series mostly up to 76.8 µM. An excerpt:
National Center for Advancing Translational Sciences [NCATS]
Division of Preclinical Innovation [DPI]
U.S. Environmental Protection Agency [EPA]
National Institutes of Environmental Health Sciences [NIEHS]
National Toxicology Program [NTP]
U.S. Food and Drug Administration [FDA]
Kisspeptin and its receptor KISS1R play key roles in mammalian reproduction due to their involvement in the onset of puberty and control of the hypothalamic-pituitary-gonadal axis such as regulates GnRH release from the hypothalamus. The kisspeptin/KISS1R system also plays a direct role in peripheral organs (including the ovary, testis, uterus, and placenta) and is implicated in reproductive diseases such as miscarriage and polycystic ovary syndrome (PCOS). Abnormal KISS1R activity is associated with abnormal puberty, infertility, endometriosis, and hormone-dependent tumors. The KISS1 receptor (KISS1R, also called GPR54), a G-protein-coupled receptor (GPCR), acts (through phospholipase C) to increase intracellular inositol trisphosphate and then release intracellular calcium stores. Cell-based KISS1R-HEK293 assay is using HEK293 cells that have been genetically engineered to express the human KISS1R, which activity can be measured by calcium signaling. A compound/drug can activate (agonist) KISS1R that can be monitored by levels of intracellular calcium.
KISS1R-HEK293 cells developed by Codex Corp contain human KISS1R gene, which was stably integrated into HEK 293 cells. The compound activation can be detected by fluorescence intensity via calcium flux assay. This cell line has been used to screen the Tox21 10K compound library to identify agonists of KISS1R.
KISS1R-Hek293 cells were dispensed at 1500 cells/4uL/well in 1536-well black wall/clear bottom plates using a multidrop dispenser. After the assay plates were incubated at a 37 C/5% CO2 incubator for 18 hours, 4 microL of Calcium Dye Solution was added to each well. The plates were incubated at 37 C for 1 hour. And then 23 nL of compounds dissolved in DMSO, positive controls, or DMSO only was transferred to the assay plate by a pin tool station. The fluorescence intensity in the plates was measured using FDSS 7000EX kinetic plate reader with a filter set of Ex/Em=480/540 for 3 min at 1 sec intervals. Each test compound was measured at 15 concentrations and in triplicates.
A general note: Calcium flux is commonly read through the fluorescence of an indicator in the cells.
As to `CC(=O)[O-].CC(=O)[O-].O.O.[Cd+2]`, the Potency entry is “inactive”.

For the molecule `CC(=O)Nc1cc([As](=O)(O)O)ccc1O`, the Potency entry was “inactive”.

Turning to `[O]=[Cd]`, the Potency result was “inactive”.

As for `O=C1OC(c2ccc(O)c(S(=O)(=O)O)c2)(c2ccc(O)c(S(=O)(=O)O)c2)c2c(Br)c(Br)c(Br)c(Br)c21`, the Potency result is “inactive”.

Take `CCS(=O)(=O)CCSP(=O)(OC)OC`: the Potency entry was “inactive”.

For the molecule `CC1(C)CC/C(=C/c2ccc(Cl)cc2)C1(O)Cn1cncn1` (stereo not given), the Potency result is “inactive”.

As to `CC(O)C(=O)[O][Hg][c]1ccccc1` (stereo not given), the Potency result was “inactive”.

Turning to `C[C@]12CC[C@H]3[C@@H](CCC4=CC(=O)CC[C@@H]43)[C@@H]1CC[C@@H]2OC(=O)CCC1CCCCC1`, the Potency entry is “inactive”.

On to `CC(C)(C)NCC(O)c1cc(Cl)c(N)c(Cl)c1` (stereo not given), for which the Potency result was “inactive”.

On to `COP(=O)(OC)O/C(C)=C/C(=O)N(C)C`, for which the Potency entry was “inactive”.

Consider `COc1cc(OC)nc(NC(=O)NS(=O)(=O)c2ncccc2OCC(F)(F)F)n1`, for which the Potency entry is “inactive”.

In the case of `O=[N+]([O-])c1cc(C(F)(F)F)c(Cl)c([N+](=O)[O-])c1Nc1ncc(C(F)(F)F)cc1Cl`, the Potency result was “inactive”.

In the case of `CC(Oc1cc(Cl)c(Cl)cc1Cl)C(=O)O` (stereo not given), the Potency entry was “inactive”.

For `Cc1cc(C2CC2)nc(Nc2ccccc2)n1`, the Potency result was “inactive”.

Consider `COP(=S)(OC)Oc1ccc([N+](=O)[O-])c(C)c1`, for which the Potency entry is “inactive”.

Consider `O=S1OC[C@@H]2[C@H](CO1)[C@]1(Cl)C(Cl)=C(Cl)[C@@]2(Cl)C1(Cl)Cl` (stereo not given in full), for which the Potency result was “inactive”.

As for `Fc1ccc(C(OCCN2CCN(CCCc3ccccc3)CC2)c2ccc(F)cc2)cc1`, the Potency result was “inactive”.

For `COc1cc(CC(C)N)cc(OC)c1OC` (stereo not given), the Potency entry is “inactive”.

`C1CCC(C2CCCCC2)CC1`: the Potency result was “inactive”.

For the molecule `O=C(NC(=O)c1c(F)cccc1F)Nc1cc(Cl)c(Oc2ncc(C(F)(F)F)cc2Cl)c(Cl)c1`, the Potency result was “inactive”.

Regarding `CC(C)(C)OO`, the Potency entry is “inactive”.

On to `NNCCO`, for which the Potency result is “inactive”.

Regarding `CCCCN(CCCC)C(=S)[S-].CCCCN(CCCC)C(=S)[S-].[Zn+2]`, the Potency entry is “inactive”.

Turning to `CCOP(=S)(OCC)SCCl`, the Potency entry was “inactive”.

As to `CC(=O)NNc1ccccc1`, the Potency result is “inactive”.

Consider `Nc1nc(N)nc(N)n1`, for which the Potency entry was “inactive”.

Regarding `CCCCn1cc[n+](C)c1.[Cl][Fe-]([Cl])([Cl])[Cl]`, the Potency entry was “inactive”.

With `CN(C)C(=O)Oc1cc(OC(=O)N(C)C)cc(C(O)CNC(C)(C)C)c1` (stereo not given), the Potency entry is “inactive”.

For `CC1(c2ccc(Oc3ccccc3)cc2)OC(=O)N(Nc2ccccc2)C1=O` (stereo not given), the Potency result was “inactive”.

Take `CCCSP(=O)(OCC)Oc1ccc(Br)cc1Cl` (stereo not given): the Potency result is “inactive”.

As for `CC[C@@H](CO)NC(=O)[C@@H]1C=C2c3cccc4[nH]cc(c34)C[C@H]2N(C)C1`, the Potency result was “inactive”.

For the molecule `COC(=O)C(C)Oc1ccc(Oc2ccc(Cl)cc2Cl)cc1` (stereo not given), the Potency entry was “inactive”.

With `[O-][Cl+3]([O-])([O-])O`, the Potency entry was “inactive”.

As to `CCN[C@@H](C)Cc1cccc(C(F)(F)F)c1`, the Potency result was “inactive”.

On to `C[C@@H](Oc1ccc(Cl)cc1Cl)C(=O)O`, for which the Potency result is “inactive”.

For the molecule `COP(=S)(OC)Oc1ccc(S(N)(=O)=O)cc1`, the Potency entry is “inactive”.

For `II`, the Potency entry is “inactive”.

As for `Cc1cccc2sc3nncn3c12`, the Potency result is “inactive”.

`COc1cc(OC)c(OC)cc1C=O`: the Potency result was “inactive”.

On to `CC(O)CCl` (stereo not given), for which the Potency entry is “inactive”.
